Screening results deposited in PubChem BioAssay by National Center for Advancing Translational Sciences (NCATS).
Only some compounds are listed: those with a hit (about 7.5% of all), similar ones and a draw of the others.
SMN2 splice up: SMN2 splice variant enhancement. HEK293 SMN2-luciferase splicing reporter, luminescence, 30-36 h. Potency, µM (titrated, usually from 46.1 µM), for inactives: top-dose activity change, positive = activation, usual class: activators. actives 2.8% (n = 210,000). AID 1458; also: % of control where 0% means no effect; nearly all actives have a fitted effect of over 55% in size
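HEK293 cells carry an SMN2 […]–luciferase reporter in which exon 7 inclusion puts luciferase in frame. Cells were plated 10-12 h before compound addition, then incubated 30-36 h at 37C. ONE-Glo luminescence was read; sodium butyrate at 4.5 mM final served as control.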
NPC1 prom act: activators of NPC1 promoter | Huh7 NPC1 promoter luciferase reporter, 24 h | AID 485313 | Potency, µM (top dose mostly 9.22 µM), inactives show at the top dose activation, most hits filed as activators | actives 2.4% (n = 320,000); also: % of control where 0% means no effect; nearly all actives have a fitted effect of over 60% in size
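Cells: Huh7 expressing luciferase under the NPC1 promoter, 1500/well. Seeded 2 h, compound added, incubated 24 h at 37 °C. Luciferase reagent, 10 min ambient, then luminescence.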
FLuc modulator: firefly luciferase modulation, counter-screen for miR-21 project | purified FLuc, Km substrates, luminescence inhibition | Potency, µM (series often up to 57.5 µM), without a hit: at the highest dose activity change, negative = inhibition, hits mostly inhibitors | actives 6.9% (n = 360,000) | AID 588342;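 also: plate controls were vehicle for no effect and reference inhibitor for full effect; nearly all actives have a fitted effect of over 55% in size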
Target sequence (P08659 whole entry, looked up): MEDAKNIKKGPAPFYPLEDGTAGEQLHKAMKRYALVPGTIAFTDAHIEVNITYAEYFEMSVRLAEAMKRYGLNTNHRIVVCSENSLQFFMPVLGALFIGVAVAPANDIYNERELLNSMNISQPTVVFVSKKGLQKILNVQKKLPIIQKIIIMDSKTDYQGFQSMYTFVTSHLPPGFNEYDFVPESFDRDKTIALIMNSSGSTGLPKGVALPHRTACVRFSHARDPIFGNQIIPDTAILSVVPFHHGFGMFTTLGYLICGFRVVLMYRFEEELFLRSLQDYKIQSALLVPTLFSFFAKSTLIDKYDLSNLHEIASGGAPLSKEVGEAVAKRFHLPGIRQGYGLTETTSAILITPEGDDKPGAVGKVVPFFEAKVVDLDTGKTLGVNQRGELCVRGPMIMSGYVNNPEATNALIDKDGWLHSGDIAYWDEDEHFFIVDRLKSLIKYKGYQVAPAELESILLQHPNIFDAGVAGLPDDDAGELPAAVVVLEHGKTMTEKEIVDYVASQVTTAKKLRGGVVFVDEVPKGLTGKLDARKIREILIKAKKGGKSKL
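Purified P. pyralis luciferase, 10 nM final, with Km-level 10 uM D-luciferin and 10 uM ATP in 50 mM Tris acetate pH 7.5, 10 mM Mg acetate, 0.01% Tween-20, 0.05% BSA; 6-point qHTS titration about 60 µM downward; luminescence read.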
ELG1 genotox: induces genotoxicity in HEK293T cells with luciferase-tagged ELG1 | HEK293T ELG1-luciferase reporter, luminescence, 16 h | actives 1.3% (n = 330,000) | Potency, µM (highest dose often 46 µM), without a hit: at the highest dose activity change, positive = activation, actives largely listed as activators; also: % of control where 0% means no effect; nearly all actives have a fitted effect of over 60% in size
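HEK293T cells expressing luciferase-tagged ELG1 were exposed to compound or DMSO vehicle for 16 hr at 37 °C and 5% CO2. Luciferase activity was then measured with ONE-Glo after 30 min at room temperature.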
Rab9 promoter act: activators of Rab9 promoter; Huh7 Rab9 promoter-luciferase reporter, luminescence, 24 h; Potency, µM (top dose mostly 9.22 µM), for inactives: at the top dose activation, negative = inhibition, most hits filed as activators; actives 2.8% (n = 320,000); AID 485297; also: % of control where 0% means no effect; nearly all actives have a fitted effect of over 60% in size
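Luciferase signal after 10 min detection reagent at ambient indicates Rab9 promoter upregulation; stably transfected Huh7 cells were treated 24 h with compound in DMSO at 37 °C, 5% CO2.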
The depositor's hits bear a star; ? = inconclusive; nt = not tested or not shown; ! = not confirmed by another sample; [ ] = another dose, or the depositor's remark. Calls follow the shape of the dose curve; as a rule, active = well fitted curve in the direction sought with a large enough effect; inconclusive = small, poorly fitted or top-dose-only effect, or another doubt; inactive = no such curve, though single readings can be large; an effect the other way counts as inactive or inconclusive. Potency is read from the fitted curve at half-maximal effect.

SMILES	SMN2 splice up	NPC1 prom act	FLuc modulator	ELG1 genotox	Rab9 promoter act
Cc1ccc(Nc2c(-c3ccc(N(C)C)cc3)nc3ccccn23)cc1	15%	nt	7.6µM*	nt	nt
O=C(CN1C(=O)/C(=C/c2ccccc2)SC1=S)N1CCN(CCc2ccccn2)CC1	nt	-10%	?	-5%	-28%
Cc1ccc(Nc2nc(N)nc(CSCCO)n2)cc1	?	?	24µM*	?	2µM*
COc1ccc(-c2csc(-c3ccc(O)cc3)n2)cc1	nt	-21%	9.5µM*	?	2%
N#C/C(=C\c1cccs1)C(=O)c1ccccc1	nt	2%	15µM*	4%	8%
Cc1ccccc1-c1cc(C(=O)N/N=C/c2cccnc2)c2ccccc2n1	nt	0%	-6%	2%	-1%
COc1ccc(C(=O)Nc2cccc(C(=O)O)c2)cc1S(=O)(=O)N1CCCC1	nt	?	11µM*	-1%	?
CCOC(=O)c1cc(-c2ccccc2)sc1NC(=O)c1ccc(OC)cc1	-22%	1%	?	-1%	0%
O=C(COCc1cc(-c2ccc3c(c2)OCO3)on1)Nc1cccnc1	nt	-5%	21µM*	2%	-1%
COc1cc(OC)c(Nc2cc(C)nc3ncnn23)cc1Cl	18%	nt	-1%	nt	nt
O=C(Nc1sc(-c2ccccc2)cc1C(=O)O)c1ccccc1	nt	3.2µM*	?	23%	2.8µM*
CCn1c(CNC(C)=O)nnc1SCC(=O)c1ccc(Br)cc1	?	-5%	-3%	-1%	0%
COCCOC(=O)CSc1ncccc1-c1nc2cc(C)c(C)cc2[nH]1	16µM*	?	2.1µM*	?	3.5µM*
CC(=O)Cc1nsc(NC(=O)c2ccc(-c3ccc(Cl)c(Cl)c3)o2)n1	3%	-1%	11µM*	-3%	-2%
COc1ccc(-c2nc3sc(CCNC(=O)c4cc(Cl)ccc4OC)c(C)n3n2)cc1	nt	nt	7.6µM*	nt	nt
COc1ccc(-c2cc(C(=O)Oc3ccc(C)cc3)c3cc(C)ccc3n2)cc1	-3%	nt	-17%	nt	nt
CCC(C(=O)OC)n1nnc2sc(-c3ccccc3)cc2c1=O (stereo not drawn)	-1%	nt	19µM*	nt	nt
CN(c1ccc(C(=O)NCCSCc2ccco2)cc1)S(C)(=O)=O	25%	25%	?	?	15%
COc1ccccc1N=c1oc2cc(O)ccc2cc1C(=O)NCC1CCCO1 (stereo not drawn)	-1%	-4%	-7%	0%	-5%
CCn1cc([N+](=O)[O-])c(C(=O)Nc2nc3ccc(OC)cc3s2)n1	-4%	0.4µM*	24µM*	7%	0.32µM*
COc1cc2ccccc2cc1C(=O)Nc1ccc(Br)cn1	nt	1.6µM*	?	?	1.8µM*
O=C(Nc1nnc(-c2ccncc2)o1)c1cccc(N2C(=O)CCC2=O)c1	-14%	-2%	-19%	1%	0%
COc1ccc(-c2noc(CSc3nc4ccccc4[nH]3)n2)cc1OC	-51%	nt	0%	nt	nt
Cc1cc(C(=O)COC(=O)c2ccc[nH]c2=O)c(C)n1C	-28%	22%	9.5µM*	?	30%
COc1ccc(-c2nc(N=Nc3ccc(O)cc3)n[nH]2)cc1	-9%	-6%	9.5µM*	6%	4%
SMILES	SMN2 splice up	NPC1 prom act	FLuc modulator	ELG1 genotox	Rab9 promoter act
O=C(CCCOc1ccccc1)N1CCc2ccccc2C1	13µM*	29%	24µM*	21µM*	23%
CCOc1ccc(OCC)c(NC(=O)c2cc3ccccn3n2)c1	nt	nt	-15%	nt	nt
O=C(N/N=C/c1c(O)ccc2ccccc12)c1cccc(C(F)(F)F)c1	-106%	-16%	1%	-8%	-29%
c1ccc(-c2ncnc3cc4n(c23)CCC4)cc1	-3%	-3%	-2%	-4%	-2%
NC(=O)c1c(NC(=O)c2cccnc2)sc2c1CCCC2	-1%	?	?	?	?
COc1cccc(/C=C2\C(=O)C(=O)c3ccccc32)c1	16%	-2%	21µM*	4%	-3%
C=CCc1cccc(/C=N/c2nc3ccccc3n2CC)c1O	-11%	0%	2%	1%	1%
O=C(CCC(=O)N(CC(=O)NC1CCCC1)Cc1ccccc1Cl)Nc1nccs1	nt	1%	3%	-1%	2%
CCCCC[C@H](O)/C=C/C=C/C=C/[C@H](O)C/C=C\CCCC(=O)O	5%	nt	nt	nt	nt
Cc1nc(NCCc2ccc(O)cc2)c2nnn(Cc3ccccc3)c2n1	nt	11%	7%	6%	0%
COc1ccccc1NC(=O)c1ccccc1NS(C)(=O)=O	-6%	-1%	1%	-6%	-6%[1.84 µM]
CCN1CCc2nc(NC(=O)c3ccccc3)sc2C1	10%	nt	7.6µM*	nt	nt
CC(C)NC(=O)COc1ccccc1C#N	-9%	-9%	-1%	8%	1%
O=C(Nc1ccc(SC(F)(F)F)cc1)c1ccccn1	2.2µM*	?	0.85µM*	2.3µM*	1.4µM*
CC1CCc2c(C(=O)Nc3nccs3)csc2C1 (stereo not drawn)	?	?	4.8µM*	?	?
O=C(Nc1noc2ccccc12)c1cccc(F)c1	?	nt	2.4µM*	nt	nt
CCN(c1ccccc1)S(=O)(=O)c1nnc(NC(=O)c2ccccc2OC)s1	nt	-1%	1.7µM*!	-1%	-3%
CCc1ccc(Nc2nnc(SCC(=O)Nc3ccc(C(=O)O)cc3)s2)cc1	nt	18%	0.54µM*	6%	18%
CCOC(=O)C1(C)C=C(Nc2cccc(C(=O)O)c2)C(=O)N1c1ccccc1 (stereo not drawn)	13µM*	nt	24µM*	nt	nt
CCCCC(=O)Nc1ccc2c(c1)nc(CCNC(=O)c1ccco1)n2C	nt	4%	-12%	11%	19%
Cc1nc(-c2ccc(C(=O)N3CCCC3)cc2)cs1	nt	?	?	-6%	2.8µM*
COc1ccc(N(CC(=O)N2CCOCC2)S(C)(=O)=O)cc1OC	nt	-2%	3%	4%	3%
COc1ccc(-c2cc(C(=O)OC3CCOC3=O)c3ccccc3n2)cc1OC (stereo not drawn)	-4%	9%	13µM*	4%	-2%
Cc1cc(/C=N/NC(=O)c2ccc(O)cc2)c(C)n1C1CC1	-1%	-1%	?	1%	-5%
O=C(Nc1ccccc1)n1ccc(-c2ccc(-n3ccnc3)cc2)n1	?	23%	?	11%	?
Cc1cc(NC(=O)c2ccccc2)ncc1NC(=O)c1ccco1	8.9µM*	2µM*	11µM*	1.6µM*	1.4µM*
O=C(CN1C(=O)/C(=C\c2ccco2)SC1=S)Nc1ccc(O)cc1C(=O)O	nt	-4%	?	-1%	-1%
CCOc1ccc(OCCCCn2ccnc2)cc1	-18%	1%	-4%	0%	-1%
O=C(Nc1ccc2nc(SCC(=O)N3CCOCC3)sc2c1)c1ccc(F)cc1	nt	nt	21µM*	nt	nt
